Experiments:
Assay in all cases: bioluminescence (viable cell) signal fold change after vs before treatment, normalised to DMSO (ratio); higher = more tumour cell growth / less inhibition
Conditions in all cases: 10 µM; treatment time 6 days
[1] = test system: LEGO organoid PT (PTEN-/-; TP53-/-)
Description: (§1)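 Luc2-labelled iPSC-derived glioblastoma-like organoids (LEGOs, genotypes PT = PTEN-/-;TP53-/-, PTCC = plus CDKN2A/B-/-, PTN = plus NF1-/-) were treated with 10 uM drug for 6 days (applied every other day) at 37 C. Bioluminescence imaging was done before treatment and 2 days after the last dose. BLI signals were normalised to the DMSO control on the same day and then to the pre-treatment signal (N=3).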

[2] = test system: LEGO organoid PTCC (PTEN-/-; TP53-/-; CDKN2A-/-; CDKN2B-/-)
Description: as §1

[3] = test system: LEGO organoid PTN (PTEN-/-; TP53-/-; NF1-/-)
Description: as §1

| SMILES | bioluminescence [1] | bioluminescence [2] | bioluminescence [3] |
| --- | --- | --- | --- |
| Nc1ccn([C@@H]2O[C@H](CO)[C@@H](O)[C@@H]2O)c(=O)n1 [Cytarabine] | 1.82 | 1.15 | 0.51 |
| CS(=O)(=O)c1ccc(C2=C(c3ccccc3)C(=O)OC2)cc1 [Rofecoxib] | 1.25 | 0.638 | 2.18 |
| OCCN1CCN(CCCN2c3ccccc3Sc3ccc(Cl)cc32)CC1 [Perphenazine] | 0.743 | 0.615 | 1.74 |
| CC1(C)O[C@@H]2[C@@H](CO[C@@]3(COS(N)(=O)=O)OC(C)(C)O[C@@H]23)O1 [Topiramate] | 1.02 | 1.62 | 5.65 |
| CCOC(=O)N1CC\C(CC1)=C1\c2ccc(Cl)cc2CCc2cccnc12 [Loratadine] | 0.684 | 1.05 | 1.36 |
| CC[C@@H]1/C=C(\C)C[C@H](C)C[C@H](OC)[C@H]2O[C@@](O)(C(=O)C(=O)N3CCCC[C@H]3C(=O)O[C@H](/C(C)=C/[C@@H]3CC[C@H](Cl)[C@H](OC)C3)[C@H](C)[C@@H](O)CC1=O)[C@H](C)C[C@@H]2OC [Pimecrolimus] | 1.29 | 0.535 | 0.347 |
| C[C@@H]1CCN(C(=O)CC#N)C[C@@H]1N(C)c1ncnc2[nH]ccc12 [Tofacitinib] | 1.24 | 1.34 | 1.19 |
| Nc1nc(=O)n([C@@H]2CS[C@H](CO)O2)cc1F [Emtricitabine] | 0.905 | 0.872 | 0.495 |
| CCCC(CCC)C(=O)O [Valproic Acid] | 1.01 | 0.784 | 0.834 |
| Cl.CN(C)CC\C=C1\c2ccccc2C=Cc2ccccc12 [Cyclobenzaprine hydrochloride] | 0.825 | 1.61 | 3.73 |
| CCCCN1CCCCC1C(=O)Nc1c(C)cccc1C.Cl (centres undefined) [Bupivacaine hydrochloride] | 1.37 | 1.22 | 0.809 |
| NC[C@H]1CC[C@H](C(=O)O)CC1 [Amstat] | 1.51 | 0.622 | 0.778 |
| COc1ccc2c(c1)c(CC(=O)O)c(C)n2C(=O)c1ccc(Cl)cc1 [Indometacin] | 1.04 | 1.24 | 1.76 |
| Cc1cn(-c2cc(NC(=O)c3ccc(C)c(Nc4nccc(-c5cccnc5)n4)c3)cc(C(F)(F)F)c2)cn1 [Nilotinib] | 2.55 | 1.4 | 3.9 |
| CC(=O)OCC[N+](C)(C)C.[Cl-] [Acetylcholine chloride] | 0.981 | 1.09 | 1.15 |
| Cl.NCC(=O)CCC(=O)O [5-Aminolevulinic acid hydrochloride] | 1.09 | 2.27 | 1.19 |
| COCCCC/C(=N\OCCN)c1ccc(C(F)(F)F)cc1.O=C(O)/C=C\C(=O)O [Fluvoxamine maleate] | 1.22 | 0.792 | 1.47 |
| CC(C)(S)[C@@H](N)C(=O)O [d-penicillamin] | 0.964 | 0.914 | 1.11 |
| Nc1nc(Cl)nc2c1ncn2[C@H]1C[C@H](O)[C@@H](CO)O1 [Cladribine] | 1.81 | 1.17 | 1.05 |
| COCCOC(=O)C1=C(C)NC(C)=C(C(=O)OC(C)C)C1c1cccc([N+](=O)[O-])c1 (centres undefined) [Nimodipine] | 1.49 | 1.61 | 1.19 |

| SMILES | bioluminescence [1] | bioluminescence [2] | bioluminescence [3] |
| --- | --- | --- | --- |
| Nc1nnc(-c2cccc(Cl)c2Cl)c(N)n1 [Lamotrigine] | 0.852 | 2.24 | 0.446 |
| C[C@H]1COc2c(N3CCN(C)CC3)c(F)cc3c(=O)c(C(=O)O)cn1c23 [Levofloxacin] | 0.997 | 0.587 | 0.861 |
| CCC1(C)CC(=O)NC1=O (centres undefined) [Ethosuximide] | 0.871 | 0.668 | 0.778 |
| O=C1CCc2ccc(OCCCCN3CCN(c4cccc(Cl)c4Cl)CC3)cc2N1 [Aripiprazole] | 0.399 | 0.382 | 0.284 |
| CC(C)(Sc1cc(C(C)(C)C)c(O)c(C(C)(C)C)c1)Sc1cc(C(C)(C)C)c(O)c(C(C)(C)C)c1 [Probucol] | 0.49 | 0.73 | 0.748 |
| CCOc1nc2cccc(C(=O)O)c2n1Cc1ccc(-c2ccccc2-c2nn[nH]n2)cc1 [Candesartan] | 0.993 | 1.68 | 2.99 |
| CSc1ccc2c(c1)N(CCC1CCCCN1C)c1ccccc1S2.Cl (centres undefined) [Thioridazine hydrochloride] | 0.68 | 0.704 | 1.56 |
| CNC(=O)c1cc(Oc2ccc(NC(=O)Nc3ccc(Cl)c(C(F)(F)F)c3)cc2)ccn1.Cc1ccc(S(=O)(=O)O)cc1 [Sorafenib tosylate] | 0.401 | 0.343 | 0.504 |
| Clc1ccc(COC(Cn2ccnc2)c2ccc(Cl)cc2Cl)c(Cl)c1.O=[N+]([O-])O (centres undefined) [Miconazole nitrate] | 0.225 | 0.22 | 1.21 |
| Cc1cn([C@H]2C=C[C@@H](CO)O2)c(=O)[nH]c1=O [Stavudine] | 3.29 | 0.83 | 0.812 |
| Cc1ccc(C(=O)c2cc(O)c(O)c([N+](=O)[O-])c2)cc1 [Tolcapone] | 1.1 | 2.93 | 1.31 |
| Cc1ccc(Nc2nccc(N(C)c3ccc4c(C)n(C)nc4c3)n2)cc1S(N)(=O)=O [Pazopanib] | 0.948 | 0.395 | 0.583 |
| NCCS(=O)(=O)O [Taurine] | 1.84 | 0.71 | 0.673 |
| C=C/C=C/C[C@@H](C)[C@@H](O)[C@H]1C(=O)N[C@@H](CC)C(=O)N(C)CC(=O)N(C)[C@@H](CC(C)C)C(=O)N[C@@H](C(C)C)C(=O)N(C)[C@@H](CC(C)C)C(=O)N[C@@H](C)C(=O)N[C@H](C)C(=O)N(C)[C@@H](CC(C)C)C(=O)N(C)[C@@H](CC(C)C)C(=O)N(C)[C@@H](C(C)C)C(=O)N1C [Voclosporin] | 0.414 | 0.723 | 0.446 |
| COc1cc(C(=O)NCc2ccc(OCCN(C)C)cc2)cc(OC)c1OC.Cl [Trimethobenzamide hydrochloride] | 1.11 | 0.906 | 0.646 |
| Nc1nc(NC2CC2)c2ncn([C@H]3C=C[C@@H](CO)C3)c2n1.Nc1nc(NC2CC2)c2ncn([C@H]3C=C[C@@H](CO)C3)c2n1.O=S(=O)(O)O [Abacavir sulfate] | 0.703 | 1.28 | 1.95 |
| CCc1c2c(nc3ccc(OC(=O)N4CCC(N5CCCCC5)CC4)cc13)-c1cc3c(c(=O)n1C2)COC(=O)[C@]3(O)CC [Irinotecan] | 2.7 | 2.25 | 0.884 |
| COC(c1ccccc1)(c1ccccc1)[C@H](Oc1nc(C)cc(C)n1)C(=O)O [Ambrisentan] | 0.999 | 1.39 | 1.08 |
| C[C@H]1[C@H](NC(=O)/C(=N\OC(C)(C)C(=O)O)c2csc(N)n2)C(=O)N1S(=O)(=O)O [Aztreonam] | 1.04 | 0.795 | 1.4 |
| CCCN[C@H]1CCc2nc(N)sc2C1.Cl.Cl.O [Pramipexole 2HCl Monohydrate] | 1.35 | 0.567 | 0.629 |

| SMILES | bioluminescence [1] | bioluminescence [2] | bioluminescence [3] |
| --- | --- | --- | --- |
| Cl.O[C@@H](c1cc(C(F)(F)F)nc2c(C(F)(F)F)cccc12)[C@H]1CCCCN1 [Mefloquine hydrochloride] | 0.499 | 0.922 | 0.359 |
| O=C(O)c1cc(/N=N/c2ccc(S(=O)(=O)Nc3ccccn3)cc2)ccc1O [Sulfasalazine] | 0.941 | 1.43 | 0.504 |
| CCCCC1C(=O)N(c2ccccc2)N(c2ccccc2)C1=O [Phenylbutazone] | 2.33 | 1.76 | 2.68 |
| C[C@H](Cn1cnc2c(N)ncnc21)OCP(=O)(O)O [Tenofovir] | 0.702 | 3.69 | 1.12 |
| Cc1nc2n(c(=O)c1CCN1CCC(c3noc4cc(F)ccc34)CC1)CCCC2O (centres undefined) [Paliperidone] | 1.4 | 0.722 | 0.593 |
| CC(=O)Nc1nnc(S(N)(=O)=O)s1 [Acetazolamide] | 1.6 | 1.7 | 2.04 |
| Cc1cc(C)nc(NS(=O)(=O)c2ccc(N)cc2)n1 [Sulfamethazine] | 0.814 | 0.645 | 1.03 |
| CC(CN(C)C)CN1c2ccccc2CCc2ccccc21.O=C(O)/C=C\C(=O)O (centres undefined) [Trimipramine maleate] | 0.503 | 0.61 | 1.58 |
| CCn1c(=O)c2c(nc(/C=C/c3ccc(OC)c(OC)c3)n2C)n(CC)c1=O [Istradefylline] | 0.737 | 3.38 | 6.31 |
| OC(Cn1cncn1)(Cn1cncn1)c1ccc(F)cc1F [Fluconazole] | 1.04 | 0.967 | 1.54 |
| COC(=O)N[C@H](C(=O)N[C@@H](Cc1ccccc1)[C@@H](O)CN(Cc1ccc(-c2ccccn2)cc1)NC(=O)[C@@H](NC(=O)OC)C(C)(C)C)C(C)(C)C.O=S(=O)(O)O [Atazanavir sulfate] | 1.05 | 0.573 | 6.56 |
| Cc1cnc(NC(=O)C2=C(O)c3ccccc3S(=O)(=O)N2C)s1 [Meloxicam] | 0.756 | 1.15 | 3.3 |
| O=C1NC(=O)C(c2ccccc2)(c2ccccc2)N1 [Phenytoin] | 0.795 | 0.982 | 1.39 |
| NC(=O)N[C@@H](CCC(=O)O)C(=O)O [Carglumic Acid] | 1.27 | 0.631 | 1.55 |
| COc1ccc(CNc2nc(N3CCC[C@H]3CO)ncc2C(=O)NCc2ncccn2)cc1Cl [Avanafil] | 0.905 | 0.873 | 1.11 |
| CCCN(CCc1cccs1)[C@H]1CCc2c(O)cccc2C1 [Rotigotine] | 0.925 | 2.02 | 1.77 |
| Cl.NC12CC3CC(CC(C3)C1)C2 [Amantadine hydrochloride] | 0.852 | 1.07 | 3.32 |
| Nc1nc(=O)c2c(CCc3ccc(C(=O)N[C@@H](CCC(=O)[O-])C(=O)[O-])cc3)c[nH]c2[nH]1.Nc1nc(=O)c2c(CCc3ccc(C(=O)N[C@@H](CCC(=O)[O-])C(=O)[O-])cc3)c[nH]c2[nH]1.O.O.O.O.O.[Na+].[Na+].[Na+].[Na+] [Pemetrexed Disodium Hydrate] | 1.33 | 0.95 | 1.05 |
